Experimental data reported in PubChem BioAssay (EPA / NIEHS).
Records with an inconclusive call do not appear. Active and inactive are the calls of the source. Rule for the calls, unless noted: active = hit-call score of the fitted dose curve at least 0.9, where 1 is the maximum; inconclusive = response in the unintended direction; inactive = score below 0.9.

The compounds below were run against Cytochrome P450 2C18 (Homo sapiens) (UniProt P33260) (assay: NVS_ADME_hCYP2C18: NovaScreen (NVS) CYP450-related Enzyme Activity (ADME) Assay for human CYP2C18 (AID 2283103; active = hit-call score of the fitted dose curve at least 0.9, where 1 is the maximum; inactive = score below 0.9)).
Cytochrome P450 2C18 (Homo sapiens), sequence (P33260 whole entry, looked up): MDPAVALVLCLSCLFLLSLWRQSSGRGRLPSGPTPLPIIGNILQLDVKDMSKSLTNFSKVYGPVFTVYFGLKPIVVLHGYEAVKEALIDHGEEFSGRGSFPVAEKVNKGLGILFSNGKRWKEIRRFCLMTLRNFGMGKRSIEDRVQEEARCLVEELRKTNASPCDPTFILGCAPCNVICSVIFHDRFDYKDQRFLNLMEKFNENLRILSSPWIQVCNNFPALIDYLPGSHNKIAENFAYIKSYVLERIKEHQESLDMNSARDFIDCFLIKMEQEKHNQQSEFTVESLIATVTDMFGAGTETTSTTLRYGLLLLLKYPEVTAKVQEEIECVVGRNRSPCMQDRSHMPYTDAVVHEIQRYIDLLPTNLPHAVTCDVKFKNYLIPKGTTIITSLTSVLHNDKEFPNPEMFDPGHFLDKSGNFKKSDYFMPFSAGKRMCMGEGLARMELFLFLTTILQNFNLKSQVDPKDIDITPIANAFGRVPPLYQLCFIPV
How it was run: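 Enzyme activity measured by fluorescence 0.5 h after compound addition, using recombinant CYP2C18 and a specific substrate. Actives from duplicate 10 uM screening were retested in concentration series (top 20 uM); acetonitrile served as negative baseline.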
With CC(C)=CC1C(C(=O)OCN2C(=O)C3=C(CCCC3)C2=O)C1(C)C (stereo not drawn) the AC50 was 4.3 µM (active). CSC1=N[C@@](C)(c2ccccc2)C(=O)N1Nc1ccccc1 was tested, and the AC50 was 5.62 µM (active). In the case of COc1ccc(C(=CC(=O)N2CCOCC2)c2ccc(Cl)cc2)cc1OC, the AC50 is reported as 7 µM (active). In the case of C=C(C)[C@H]1Cc2c(ccc3c2O[C@@H]2COc4cc(OC)c(OC)cc4[C@@H]2C3=O)O1, the AC50 is reported as 2.62 µM (active). For CC[C@H](C)[C@H]1O[C@]2(C=C[C@@H]1C)C[C@@H]1C[C@@H](C/C=C(\C)[C@@H](O[C@H]3C[C@H](OC)[C@@H](O[C@H]4C[C@H](OC)[C@@H](NC)[C@H](C)O4)[C@H](C)O3)[C@@H](C)/C=C/C=C3\CO[C@@H]4[C@H](O)C(C)=C[C@@H](C(=O)O1)[C@]34O)O2, the AC50 was 5.39 µM (active). In the case of CON=C(C(=O)OC)c1ccccc1CON=C(C)c1cccc(C(F)(F)F)c1, the AC50 is reported as 1.21 µM (active).

Each compound was assayed against human CYP2D6, CYP2D6 (gene 1565) (UniProt P10635) (assay: NVS_ADME_hCYP2D6: NovaScreen (NVS) CYP450-related Enzyme Activity (ADME) Assay for human CYP2D6 (AID 2283107)).
human CYP2D6, CYP2D6 (gene 1565), sequence (P10635 whole entry, looked up): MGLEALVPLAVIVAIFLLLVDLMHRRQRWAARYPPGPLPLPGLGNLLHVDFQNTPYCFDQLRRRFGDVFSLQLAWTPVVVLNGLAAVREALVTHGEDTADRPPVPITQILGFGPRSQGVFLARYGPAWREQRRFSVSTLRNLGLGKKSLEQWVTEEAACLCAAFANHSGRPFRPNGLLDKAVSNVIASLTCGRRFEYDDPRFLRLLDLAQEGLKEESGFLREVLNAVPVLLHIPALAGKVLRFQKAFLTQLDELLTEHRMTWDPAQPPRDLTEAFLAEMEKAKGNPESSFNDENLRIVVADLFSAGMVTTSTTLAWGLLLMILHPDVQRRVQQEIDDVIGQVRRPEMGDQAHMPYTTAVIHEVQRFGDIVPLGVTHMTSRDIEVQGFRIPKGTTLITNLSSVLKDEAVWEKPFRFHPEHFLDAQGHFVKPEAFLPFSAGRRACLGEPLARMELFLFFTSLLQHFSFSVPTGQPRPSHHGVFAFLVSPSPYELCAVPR
How it was run: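 Cell-free assay using recombinant human CYP2D6 expressed in insect cells, with a fluorogenic substrate read after 1 h. Primary screen in duplicate at 10 uM; actives followed up in concentration series. Loss of signal fitted relative to acetonitrile.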
In the case of CN(C)[C@@H]1C(=O)C(C(N)=O)=C(O)[C@@]2(O)C(=O)C3=C(O)c4c(O)cccc4[C@@](C)(O)[C@H]3[C@H](O)[C@@H]12, the outcome is reported as “inactive”. With COP(=O)(OC)OC(Br)C(Cl)(Cl)Br (stereo not drawn) the outcome was “inactive”. For CSc1nnc(C(C)(C)C)c(=O)n1N, the outcome was “inactive”. In the case of CCCSP(=O)(OCC)SCCC, the AC50 is reported as 7.87 µM (active).

Each compound was assayed against human CYP2C9, CYP2C9 (gene 1559) (UniProt P11712) (assay: NVS_ADME_hCYP2C9: NovaScreen (NVS) CYP450-related Enzyme Activity (ADME) Assay for human CYP2C9 (AID 2283108)).
human CYP2C9, CYP2C9 (gene 1559), sequence (P11712 whole entry, looked up): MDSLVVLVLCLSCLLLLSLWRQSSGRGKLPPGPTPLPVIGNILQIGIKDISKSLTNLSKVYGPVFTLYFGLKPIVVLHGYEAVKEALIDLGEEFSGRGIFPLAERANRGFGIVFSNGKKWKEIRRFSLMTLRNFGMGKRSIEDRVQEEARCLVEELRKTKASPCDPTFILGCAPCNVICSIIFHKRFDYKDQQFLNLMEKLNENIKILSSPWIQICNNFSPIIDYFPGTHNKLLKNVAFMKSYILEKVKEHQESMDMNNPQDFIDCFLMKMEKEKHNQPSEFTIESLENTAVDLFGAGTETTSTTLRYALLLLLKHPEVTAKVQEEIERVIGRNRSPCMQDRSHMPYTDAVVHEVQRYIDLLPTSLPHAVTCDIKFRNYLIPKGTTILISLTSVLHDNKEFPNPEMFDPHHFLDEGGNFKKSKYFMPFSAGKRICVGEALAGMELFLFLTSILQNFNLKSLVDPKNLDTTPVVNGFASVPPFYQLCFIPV
How it was run: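 Recombinant human CYP2C9 expressed in SF9 cells, fluorogenic substrate, fluorescence read 0.75 h after dosing. Chemicals first run in duplicate at 10 uM, with actives followed in concentration series; loss of signal versus acetonitrile baseline.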
For CC(C)=CC1C(C(=O)OCN2C(=O)C3=C(CCCC3)C2=O)C1(C)C (stereo not drawn), the AC50 was 10 µM (active). For COP(=O)(OC)OC(Br)C(Cl)(Cl)Br (stereo not drawn), the outcome was “inactive”. With COc1cccc(C(=O)NN(C(=O)c2cc(C)cc(C)c2)C(C)(C)C)c1C the outcome was “inactive”. In the case of CC1(C(=O)Nc2ccc(O)c(Cl)c2Cl)CCCCC1, the AC50 is reported as 2.58 µM (active). With CCOP(=S)(OCC)OC(Cl)C(Cl)(Cl)Cl (stereo not drawn) the AC50 was 10 µM (active). For CCC(=NOC/C=C/Cl)C1=C(O)CC(C2CCOCC2)CC1=O (stereo not drawn), the outcome was “inactive”.

The compounds below were run against Cytochrome P450 2C19 (Homo sapiens) (UniProt P33261) (assay: NVS_ADME_hCYP2C19: NovaScreen (NVS) CYP450-related Enzyme Activity (ADME) Assay for human CYP2C19 (AID 2283113);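 for AC50: potency for inhibition seen as loss of fluorescent signal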).
How it was run: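 Cell-free recombinant human CYP2C19 from insect cells, fluorescent substrate; activity read by fluorescence intensity 1 h after dosing. Primary screen in duplicate at 10 uM; actives retested in concentration series. Signal loss versus acetonitrile negative control.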
CC(C)=CC1C(C(=O)OCN2C(=O)C3=C(CCCC3)C2=O)C1(C)C (stereo not drawn) was tested, and the AC50 was 6.88 µM (active). In the case of CC(C)[C@H](C(=O)O[C@H](C#N)c1cccc(Oc2ccccc2)c1)c1ccc(Cl)cc1, the AC50 is reported as 8.22 µM (active). In the case of CCOP(=O)(OCC)Oc1cc(C)nc(C(C)C)n1, the AC50 is reported as 10 µM (active). CCc1cccc(CC)c1N(COC)C(=O)CCl was tested, and the AC50 was 6.1 µM (active). COP(=O)(OC)OC(Br)C(Cl)(Cl)Br (stereo not drawn) was tested, and the AC50 was 7.79 µM (active). For CCCCOC(=O)[C@@H](C)Oc1ccc(Oc2ccc(C#N)cc2F)cc1, the AC50 was 10 µM (active). CCOP(=S)(OCC)Oc1cc(C)nc(C(C)C)n1 was tested, and the AC50 was 4.82 µM (active). With CCOP(=O)(SC(C)CC)N1CCSC1=O (stereo not drawn) the AC50 was 6.44 µM (active). For CSC1=N[C@@](C)(c2ccccc2)C(=O)N1Nc1ccccc1, the AC50 was 0.776 µM (active). In the case of COc1cccc(C(=O)NN(C(=O)c2cc(C)cc(C)c2)C(C)(C)C)c1C, the AC50 is reported as 2.58 µM (active). With CSc1nnc(C(C)(C)C)c(=O)n1N the outcome was “inactive”. In the case of CC1(C(=O)Nc2ccc(O)c(Cl)c2Cl)CCCCC1, the AC50 is reported as 6.6 µM (active). With COc1ccc(C(=CC(=O)N2CCOCC2)c2ccc(Cl)cc2)cc1OC the AC50 was 7.59 µM (active). With COP(=O)(OC)SCn1c(=O)oc2cc(Cl)cnc21 the AC50 was 4.57 µM (active). In the case of CCc1cccc(C)c1N(C(=O)CCl)C(C)COC (stereo not drawn), the AC50 is reported as 4.6 µM (active). In the case of C=C(C)[C@H]1Cc2c(ccc3c2O[C@@H]2COc4cc(OC)c(OC)cc4[C@@H]2C3=O)O1, the AC50 is reported as 0.434 µM (active). CC[C@H](C)[C@H]1O[C@]2(C=C[C@@H]1C)C[C@@H]1C[C@@H](C/C=C(\C)[C@@H](O[C@H]3C[C@H](OC)[C@@H](O[C@H]4C[C@H](OC)[C@@H](NC)[C@H](C)O4)[C@H](C)O3)[C@@H](C)/C=C/C=C3\CO[C@@H]4[C@H](O)C(C)=C[C@@H](C(=O)O1)[C@]34O)O2 was tested, and the AC50 was 10 µM (active). CC(=NC#N)N(C)Cc1ccc(Cl)nc1 was tested, and the AC50 was 10 µM (active). In the case of CON=C(C(=O)OC)c1ccccc1CON=C(C)c1cccc(C(F)(F)F)c1, the AC50 is reported as 2.26 µM (active).

Each compound was assayed against rat CYP2A1, Cyp2a1 (gene 24894) (UniProt P11711) (assay: NVS_ADME_rCYP2A1: NovaScreen (NVS) CYP450-related Enzyme Activity (ADME) Assay for rat CYP2A1 (AID 2283114; active = hit-call score of the fitted dose curve at least 0.9, where 1 is the maximum; inactive = score below 0.9)).
rat CYP2A1, Cyp2a1 (gene 24894), sequence (P11711 whole entry, looked up): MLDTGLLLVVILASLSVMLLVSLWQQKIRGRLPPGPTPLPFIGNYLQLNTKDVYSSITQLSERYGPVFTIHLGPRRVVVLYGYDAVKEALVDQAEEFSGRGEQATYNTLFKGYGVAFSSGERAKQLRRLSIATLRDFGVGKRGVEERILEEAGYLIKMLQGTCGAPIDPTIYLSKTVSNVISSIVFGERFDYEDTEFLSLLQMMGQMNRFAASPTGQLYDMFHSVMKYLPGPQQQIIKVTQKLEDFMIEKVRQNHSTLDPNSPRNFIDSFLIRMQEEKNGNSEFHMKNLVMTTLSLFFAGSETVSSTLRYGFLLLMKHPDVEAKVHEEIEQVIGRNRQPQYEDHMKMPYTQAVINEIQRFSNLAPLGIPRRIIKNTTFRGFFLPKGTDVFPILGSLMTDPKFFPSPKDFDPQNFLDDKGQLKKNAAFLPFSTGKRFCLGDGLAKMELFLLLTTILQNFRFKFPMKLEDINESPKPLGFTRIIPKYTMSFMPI
How it was run: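 Cell-free fluorescence enzyme-activity read on recombinant rat CYP2A1, taken 0.75 h post-dosing. Compounds were screened in duplicate at 10 uM, then hits tested in concentration series (max 20 uM); inhibition scored relative to acetonitrile baseline.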
For CSC1=N[C@@](C)(c2ccccc2)C(=O)N1Nc1ccccc1, the AC50 was 7.68 µM (active). With CC1(C(=O)Nc2ccc(O)c(Cl)c2Cl)CCCCC1 the AC50 was 1.8 µM (active). In the case of C=C(C)[C@H]1Cc2c(ccc3c2O[C@@H]2COc4cc(OC)c(OC)cc4[C@@H]2C3=O)O1, the outcome is reported as “inactive”.
